Test results reported in the supplement of paper PMC6522484.
± gives the standard deviation of the averaged measurements.

Columns and labels:
[1] = test system: DLD1; assay: cell viability (CellTiter-Glo) relative to plate median (fraction of plate median); higher = more viable cells; conditions: 5 µM; treatment time 24 h; reporter: 7TFP
Summary of the method: (§1)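 Colorectal cancer cell lines stably carrying lentiviral TCF/Wnt firefly luciferase reporters (7TFP or TCF4/Wnt) were plated in 384-well plates and, 24 h later, given library compounds at a final 5 µM for 24 h. Firefly luciferase or CellTiterGlo luminescence was read on parallel plates with a Tecan F500 reader. Each well's signal was normalised to the plate median in webcellHTS2 (additive, without log transformation). Values are the mean of two independent replicates.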

[2] = test system: HCT116; assay: as above; conditions: 5 µM; treatment time 24 h; reporter: TCF4/Wnt
Summary of the method: as §1

[3] = test system: SW480; assay: as above; conditions: 5 µM; treatment time 24 h; reporter: 7TFP
Summary of the method: as §1

[4] = test system: DLD1; assay: TCF/Wnt firefly luciferase reporter signal relative to plate median (fraction of plate median); higher = higher Wnt reporter signal; conditions: 5 µM; treatment time 24 h; reporter: 7TFP
Summary of the method: as §1

[5] = test system: SW480; assay: as above; conditions: 5 µM; treatment time 24 h; reporter: 7TFP
Summary of the method: as §1

SMILES	cell viability [1]	cell viability [2]	cell viability [3]	TCF/Wnt firefly luciferase reporter signal [4]	TCF/Wnt firefly luciferase reporter signal [5]
COc1ccc2[nH]c([S+]([O-])Cc3ncc(C)c(OC)c3C)nc2c1 (stereo not given)	0.971 ± 0.084	1.01 ± 0.048	0.978 ± 0.06	1.09 ± 0.05	1.06 ± 0.11
O=C1c2ccccc2C(=O)c2c(O)c(O)cc(O)c21	1.02 ± 0.052	0.96 ± 0.14	1.09 ± 0.092	1.17 ± 0.028	0.873 ± 0.044
COc1ccc(-c2cc(=O)c3c(O)cc(OC)c(OC)c3o2)c(OC)c1	0.978 ± 0.088	0.988 ± 0.016	1.02 ± 0.064	0.9025 ± 0.005	0.896 ± 0.067
C=CC(C)(O)CCC1C(=C)CC(O)C2C(C)(C)CCCC12C (stereo not given)	0.995 ± 0.0071	0.865 ± 0.1	0.996 ± 0.0057	0.922 ± 0.15	0.927 ± 0.1
CC12CC3CC(C)(C1)CC(N)(C3)C2	1.06 ± 0.16	1.05 ± 0.05	1.02 ± 0.014	1.04 ± 0.064	1.04 ± 0.064
Nc1cc(C(Cl)=C(Cl)Cl)c(S(N)(=O)=O)cc1S(N)(=O)=O	0.9995 ± 0.00071	1.125 ± 0.0071	1.03 ± 0.014	1.17 ± 0.11	1.1 ± 0.078
COc1c(-c2ccccc2)oc2c(ccc3occc32)c1=O	1.03 ± 0.035	1.09 ± 0.078	1.03 ± 0.021	1.09 ± 0.078	1.05 ± 0.014
CC(=O)/C=C\[C@@H]1[C@@]2(C)CCCC(C)(C)C2CC[C@@]1(C)O (stereo not given in full)	1 ± 0.025	1.14 ± 0.05	1.055 ± 0.0071	1.165 ± 0.0071	0.93 ± 0.11
C[N+](C)(C)CC(O)CC(=O)[O-] (stereo not given)	0.976 ± 0.03	1.07 ± 0.14	0.9395 ± 0.00071	1.14 ± 0.014	0.902 ± 0.1
CCCc1nc2c(C)cc(-c3nc4ccccc4n3C)cc2n1Cc1ccc(-c2ccccc2C(=O)O)cc1	0.975 ± 0.12	0.992 ± 0.054	1.01 ± 0.021	0.98 ± 0.028	1 ± 0.021
OCCOCCN1CCN(C(c2ccccc2)c2ccc(Cl)cc2)CC1 (stereo not given)	0.978 ± 0.045	1.07 ± 0.014	1.01 ± 0.026	1.03 ± 0.021	1.075 ± 0.0071
COC(=O)CC[C@@H](C)[C@H]1CC[C@H]2[C@@H]3CC[C@@H]4C[C@H](O)CC[C@]4(C)[C@H]3C[C@H](O)[C@]12C	0.964 ± 0.065	1.02 ± 0.097	0.944 ± 0.018	0.955 ± 0.079	0.875 ± 0.061
COCC1=C(C(=O)OC(C)OC(=O)OC(C)C)N2C(=O)[C@@H](NC(=O)/C(=N\OC)c3csc(N)n3)[C@H]2SC1 (stereo not given in full)	1.07 ± 0.085	1.09 ± 0.085	1.02 ± 0.028	1.01 ± 0.061	0.999 ± 0.059
O[C@H]1[C@H](O)[C@@H](O)[C@H](O)[C@@H](O)[C@H]1O	0.938 ± 0.03	0.922 ± 0.097	0.931 ± 0.0057	1.12 ± 0.042	1.07 ± 0.035
O=C1OCCN1/N=C/c1ccc([N+](=O)[O-])o1	0.984 ± 0.023	1.05 ± 0.028	0.999 ± 0.0014	1.1 ± 0.078	1.05 ± 0.078
CN(C)CCCN1c2ccccc2Sc2ccc(C(F)(F)F)cc21	1.07 ± 0.17	0.993 ± 0.081	1.04 ± 0.028	0.957 ± 0.034	0.959 ± 0.17
COc1ccc2c(c1)O[C@@H]1COc3cc(OC)c(OC)cc3[C@@H]1C2=O	1.02 ± 0.067	0.841 ± 0.074	0.908 ± 0.037	0.979 ± 0.087	0.777 ± 0.046
Cc1ccc(N(CC2=NCCN2)c2cccc(O)c2)cc1	1.01 ± 0.042	0.992 ± 0.2	1.02 ± 0.014	0.92 ± 0.039	0.94 ± 0.044
CCOc1nc2cccc(C(=O)OC(C)OC(=O)OC3CCCCC3)c2n1Cc1ccc(-c2ccccc2-c2nn[nH]n2)cc1 (stereo not given)	0.864 ± 0.052	0.959 ± 0.042	1.045 ± 0.0071	1.06 ± 0.2	1.07 ± 0.064
C[C@]12CCC3c4ccc(OC(=O)c5ccccc5)cc4CCC3C1CCC2=O (stereo not given in full)	1.05 ± 0.05	1.01 ± 0.021	0.991 ± 0.011	0.978 ± 0.045	0.989 ± 0.058
CCCCC/C=C/CCC(=O)N[C@H]1[C@H](Oc2c3cc4cc2Oc2ccc(cc2Cl)[C@@H](O[C@@H]2O[C@H](CO)[C@@H](O)[C@H](O)[C@H]2NC(C)=O)[C@@H]2NC(=O)[C@H](NC(=O)[C@@H]4NC(=O)[C@H]4NC(=O)C(Cc5ccc(c(Cl)c5)O3)NC(=O)[C@H](N)c3ccc(O)c(c3)Oc3cc(O)cc4c3)c3ccc(O)c(c3)-c3c(OC4O[C@H](CO)[C@@H](O)[C@H](O)[C@@H]4O)cc(O)cc3[C@@H](C(=O)O)NC2=O)O[C@H](CO)[C@@H](O)[C@@H]1O (stereo not given in full) [TEICOPLANIN [A(2-1) shown]]	1.04 ± 0.035	1.01 ± 0.07	1.02 ± 0.083	0.971 ± 0.0071	1 ± 0.04
CC(=O)N(O)CCCCCNC(=O)CC(O)(CC(=O)NCCCCCN(O)C(C)=O)C(=O)O [Arthrobactin]	0.989 ± 0.03	1.06 ± 0.057	1.03 ± 0.049	0.976 ± 0.12	1.06 ± 0.028
COc1c2occc2c(OC)c2c(=O)cc(C)oc12	0.99 ± 0.057	0.969 ± 0.14	0.989 ± 0.016	1.2 ± 0.099	1.12 ± 0.042
CC[C@H](C)C(=O)O[C@H]1C[C@H](O)C=C2C=C[C@H](C)[C@H](CC[C@@H](O)C[C@@H](O)CC(=O)O)[C@H]21	1.03 ± 0.014	1.02 ± 0.028	0.989 ± 0.0028	1.04 ± 0.076	0.928 ± 0.16
CC(C)C[C@@H](NC(=O)[C@H](C)NC(=O)CNC(=O)[C@@H](NC=O)C(C)C)C(=O)N[C@@H](C)C(=O)N[C@@H](C(=O)N[C@H](C(=O)N[C@H](C(=O)N[C@@H](Cc1c[nH]c2ccccc12)C(=O)N[C@H](CC(C)C)C(=O)N[C@@H](Cc1c[nH]c2ccccc12)C(=O)N[C@H](CC(C)C)C(=O)N[C@@H](Cc1c[nH]c2ccccc12)C(=O)N[C@H](CC(C)C)C(=O)N[C@@H](Cc1c[nH]c2ccccc12)C(=O)NCCO)C(C)C)C(C)C)C(C)C	0.939 ± 0.13	0.903 ± 0.061	0.613 ± 0.072	0.885 ± 0.043	0.488 ± 0.077
C[C@@H]1CC(=O)c2c(ccc3c2C(=O)c2cccc(O)c2C3=O)C1 [Ochromycinone (Isoform A, compound ID 7490)]	1.06 ± 0.078	1.005 ± 0.0071	1.02 ± 0.072	1 ± 0.023	0.997 ± 0.32
O=c1[nH]c(=O)n([C@H]2C[C@H](O)[C@@H](CO)O2)cc1F	0.609 ± 0.026	1.05 ± 0.057	0.963 ± 0.024	0.688 ± 0.12	0.971 ± 0.069
CC/C(=C(\c1ccccc1)c1ccc(OCCN(C)C)cc1)c1ccccc1	1.08 ± 0.05	1.04 ± 0.064	1.05 ± 0.021	0.872 ± 0.15	0.859 ± 0.14
